What all share (assay): DAPPL (digital affinity profiling via proximity ligation, sequencing); 10 mM Tris-HCl pH 7.5, 50 mM NaCl, 1 mM DTT, 4% glycerol, room temperature, 30 min; GST-TFs on glutathione beads, 16-mer random dsDNA library, 0.1% formaldehyde crosslink after washing; high values mean tight binding
One experiment has as its target T1, FLI1 (Homo sapiens, UniProt Q01543 1-452).
T1 sequence: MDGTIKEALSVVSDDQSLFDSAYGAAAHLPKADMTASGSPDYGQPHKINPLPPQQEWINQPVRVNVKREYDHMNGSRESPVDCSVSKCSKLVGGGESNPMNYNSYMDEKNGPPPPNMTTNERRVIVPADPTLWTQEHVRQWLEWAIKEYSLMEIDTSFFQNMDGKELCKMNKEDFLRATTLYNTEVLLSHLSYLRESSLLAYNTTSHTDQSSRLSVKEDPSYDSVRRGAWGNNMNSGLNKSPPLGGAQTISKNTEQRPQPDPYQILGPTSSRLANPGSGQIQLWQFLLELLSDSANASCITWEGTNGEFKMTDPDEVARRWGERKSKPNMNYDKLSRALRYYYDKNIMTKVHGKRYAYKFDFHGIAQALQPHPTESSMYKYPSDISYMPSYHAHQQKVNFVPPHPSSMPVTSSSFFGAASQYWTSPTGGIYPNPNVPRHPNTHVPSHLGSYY
To be noted: protein: recombinant; tags: N-terminal GST; dsDNA, one strand shown. The method in brief: (§1)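 Beads coated with glutathione captured GST-fused human transcription factors that had been expressed in yeast, and the factors were then given DNA barcodes and pooled with a tag-only sample. The pools were incubated with 200 nmole of a random double-stranded 16-mer DNA library in Tris/NaCl/DTT/glycerol buffer for 30 min at room temperature, washed, crosslinked with 0.1% formaldehyde and proximity-ligated with BsaI/T4 ligase at 37 °C for 1 h. PCR amplification and Illumina NextSeq500 sequencing came last. Binding signal is each hexamer's read frequency for a factor divided by its frequency for the tag-only sample.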

The target of another experiment is T2, ELK1 (Homo sapiens, UniProt P19419 1-428).
T2 sequence: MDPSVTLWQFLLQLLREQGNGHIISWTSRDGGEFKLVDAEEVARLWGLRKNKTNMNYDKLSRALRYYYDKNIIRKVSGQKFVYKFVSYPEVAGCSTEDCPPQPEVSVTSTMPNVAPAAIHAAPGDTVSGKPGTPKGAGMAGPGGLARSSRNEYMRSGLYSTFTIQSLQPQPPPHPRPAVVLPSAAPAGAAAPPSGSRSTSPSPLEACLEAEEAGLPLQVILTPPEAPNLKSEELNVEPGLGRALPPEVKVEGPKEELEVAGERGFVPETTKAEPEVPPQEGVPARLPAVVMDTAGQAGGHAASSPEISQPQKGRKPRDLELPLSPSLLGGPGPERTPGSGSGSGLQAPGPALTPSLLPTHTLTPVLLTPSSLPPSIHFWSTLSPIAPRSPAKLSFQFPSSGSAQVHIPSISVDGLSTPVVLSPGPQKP
To be noted: protein: recombinant; tags: N-terminal GST; dsDNA, one strand shown. A digest of the protocol:
as §1

The target of a further experiment is T3, GABPA (Homo sapiens, UniProt Q06546 1-454).
T3 sequence: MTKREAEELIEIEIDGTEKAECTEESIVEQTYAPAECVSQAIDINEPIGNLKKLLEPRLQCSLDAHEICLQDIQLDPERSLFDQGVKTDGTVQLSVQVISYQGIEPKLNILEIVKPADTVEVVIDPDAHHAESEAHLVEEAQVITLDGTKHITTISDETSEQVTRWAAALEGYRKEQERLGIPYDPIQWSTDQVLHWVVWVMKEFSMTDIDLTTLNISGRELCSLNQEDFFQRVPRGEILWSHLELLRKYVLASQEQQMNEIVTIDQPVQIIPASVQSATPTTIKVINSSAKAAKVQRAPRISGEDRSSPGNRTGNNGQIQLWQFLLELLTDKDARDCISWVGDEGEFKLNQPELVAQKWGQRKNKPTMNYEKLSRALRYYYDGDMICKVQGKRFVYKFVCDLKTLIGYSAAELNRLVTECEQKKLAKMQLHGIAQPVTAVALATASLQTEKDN
To be noted: protein: recombinant; tags: N-terminal GST; dsDNA, one strand shown. A digest of the protocol: as §1

The target in another experiment is ELF1 (Homo sapiens, UniProt P32519 1-619). The following applies: protein: recombinant; tags: N-terminal GST; dsDNA, one strand shown. The method in brief:
as §1

Another experiment deals with T4, EHF (Homo sapiens, UniProt Q9NZC4 1-300).
T4 sequence: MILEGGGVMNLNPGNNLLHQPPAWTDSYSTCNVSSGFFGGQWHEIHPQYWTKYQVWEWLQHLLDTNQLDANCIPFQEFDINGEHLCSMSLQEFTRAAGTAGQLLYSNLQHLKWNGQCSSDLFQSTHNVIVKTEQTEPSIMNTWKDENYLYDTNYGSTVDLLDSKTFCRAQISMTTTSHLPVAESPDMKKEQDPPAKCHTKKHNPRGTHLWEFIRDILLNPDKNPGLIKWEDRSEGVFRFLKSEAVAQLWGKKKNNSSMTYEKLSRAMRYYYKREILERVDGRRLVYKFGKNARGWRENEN
To be noted: protein: recombinant; tags: N-terminal GST; dsDNA, one strand shown. The method in brief:
as §1

Another experiment concerns the target T5, ELK3 (Homo sapiens, UniProt P41970 1-407).
T5 sequence: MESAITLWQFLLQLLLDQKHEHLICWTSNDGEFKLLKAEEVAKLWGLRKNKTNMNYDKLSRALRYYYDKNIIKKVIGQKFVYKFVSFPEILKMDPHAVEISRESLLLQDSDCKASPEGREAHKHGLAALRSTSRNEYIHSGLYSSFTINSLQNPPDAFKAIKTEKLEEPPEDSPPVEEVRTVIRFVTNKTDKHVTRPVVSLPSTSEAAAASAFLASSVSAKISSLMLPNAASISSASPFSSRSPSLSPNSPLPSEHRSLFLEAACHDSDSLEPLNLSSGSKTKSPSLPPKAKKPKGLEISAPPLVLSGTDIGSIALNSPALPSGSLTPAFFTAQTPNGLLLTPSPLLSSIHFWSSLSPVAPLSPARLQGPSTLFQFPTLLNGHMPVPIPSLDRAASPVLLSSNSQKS
The following applies: protein: recombinant; tags: N-terminal GST; dsDNA, one strand shown. The method in brief: as §1

In a further experiment the target is ETV5 (Homo sapiens, UniProt P41161 1-510). To be noted: protein: recombinant; tags: N-terminal GST; dsDNA, one strand shown. A digest of the protocol:
as §1

A further experiment has as its target HSF1 (Homo sapiens, UniProt Q00613 1-529). The following applies: protein: recombinant; tags: N-terminal GST; chain copies: 3; dsDNA, one strand shown. A digest of the protocol:
as §1

For another experiment, the target named is T6, SPIC (Homo sapiens, UniProt Q8N5J4 1-248).
T6 sequence: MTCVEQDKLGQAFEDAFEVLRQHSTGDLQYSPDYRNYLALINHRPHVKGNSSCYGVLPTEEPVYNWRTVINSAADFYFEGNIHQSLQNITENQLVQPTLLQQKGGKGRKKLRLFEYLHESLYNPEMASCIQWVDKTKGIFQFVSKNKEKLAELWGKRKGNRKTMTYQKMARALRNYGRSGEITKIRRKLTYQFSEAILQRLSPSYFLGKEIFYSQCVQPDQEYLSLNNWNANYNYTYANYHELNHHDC
The following applies: protein: recombinant; tags: N-terminal GST; dsDNA, one strand shown. A digest of the protocol: as §1

In a further experiment the target is ELF4 (Homo sapiens, UniProt Q99607 1-663). The following applies: protein: recombinant; tags: N-terminal GST; dsDNA, one strand shown. A digest of the protocol:
as §1

In the next experiment the target is T7, ELK4 (Homo sapiens, UniProt P28324-2 1-405).
T7 sequence: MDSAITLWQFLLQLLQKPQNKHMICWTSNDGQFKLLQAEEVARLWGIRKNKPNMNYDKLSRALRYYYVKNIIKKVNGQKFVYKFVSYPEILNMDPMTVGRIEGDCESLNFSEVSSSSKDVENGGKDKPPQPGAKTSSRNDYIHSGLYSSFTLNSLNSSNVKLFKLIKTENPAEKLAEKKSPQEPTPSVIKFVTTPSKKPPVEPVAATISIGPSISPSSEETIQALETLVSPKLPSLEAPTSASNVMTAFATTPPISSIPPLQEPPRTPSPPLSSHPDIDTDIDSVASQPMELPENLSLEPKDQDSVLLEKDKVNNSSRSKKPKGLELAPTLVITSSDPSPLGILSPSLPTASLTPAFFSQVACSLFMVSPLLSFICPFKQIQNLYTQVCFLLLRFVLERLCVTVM
The following applies: protein: recombinant; tags: N-terminal GST; dsDNA, one strand shown. The method in brief:
as §1

A further experiment concerns the target T8, ELF3 (Homo sapiens, UniProt P78545 1-371).
T8 sequence: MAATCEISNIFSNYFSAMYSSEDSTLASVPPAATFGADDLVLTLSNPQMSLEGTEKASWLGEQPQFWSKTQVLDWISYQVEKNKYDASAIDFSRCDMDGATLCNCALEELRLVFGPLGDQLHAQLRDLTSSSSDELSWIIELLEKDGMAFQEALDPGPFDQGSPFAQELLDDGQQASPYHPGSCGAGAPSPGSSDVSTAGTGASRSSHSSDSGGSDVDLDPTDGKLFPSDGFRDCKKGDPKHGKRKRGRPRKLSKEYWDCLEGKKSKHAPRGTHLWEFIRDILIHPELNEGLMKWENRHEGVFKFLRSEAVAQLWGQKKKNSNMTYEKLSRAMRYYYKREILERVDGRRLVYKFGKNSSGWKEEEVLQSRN
The following applies: protein: recombinant; tags: N-terminal GST; dsDNA, one strand shown. A digest of the protocol: as §1

A further experiment concerns the target CRX (Homo sapiens, UniProt O43186 1-299). The following applies: protein: recombinant; tags: N-terminal GST; dsDNA, one strand shown. The method in brief:
as §1

For the next experiment, the target named is ETV1 (Homo sapiens, UniProt P50549 1-477). The following applies: protein: recombinant; tags: N-terminal GST; dsDNA, one strand shown. The method in brief:
as §1

HSF1, sequence (Q00613 whole entry): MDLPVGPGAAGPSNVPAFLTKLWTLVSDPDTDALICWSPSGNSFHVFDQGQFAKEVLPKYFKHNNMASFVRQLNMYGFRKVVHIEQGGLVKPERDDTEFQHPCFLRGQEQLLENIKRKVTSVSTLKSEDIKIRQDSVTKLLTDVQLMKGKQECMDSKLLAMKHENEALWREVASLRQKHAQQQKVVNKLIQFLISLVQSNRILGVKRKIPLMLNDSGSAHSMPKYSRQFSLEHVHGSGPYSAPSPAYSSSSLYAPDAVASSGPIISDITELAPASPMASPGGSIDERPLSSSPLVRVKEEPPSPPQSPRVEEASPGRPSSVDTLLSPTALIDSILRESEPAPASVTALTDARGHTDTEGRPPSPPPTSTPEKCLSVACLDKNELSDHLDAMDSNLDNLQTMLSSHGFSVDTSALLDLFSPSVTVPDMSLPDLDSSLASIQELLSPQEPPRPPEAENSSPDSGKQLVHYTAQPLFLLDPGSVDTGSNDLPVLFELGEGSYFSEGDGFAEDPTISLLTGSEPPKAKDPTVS
CRX, sequence (O43186 whole entry): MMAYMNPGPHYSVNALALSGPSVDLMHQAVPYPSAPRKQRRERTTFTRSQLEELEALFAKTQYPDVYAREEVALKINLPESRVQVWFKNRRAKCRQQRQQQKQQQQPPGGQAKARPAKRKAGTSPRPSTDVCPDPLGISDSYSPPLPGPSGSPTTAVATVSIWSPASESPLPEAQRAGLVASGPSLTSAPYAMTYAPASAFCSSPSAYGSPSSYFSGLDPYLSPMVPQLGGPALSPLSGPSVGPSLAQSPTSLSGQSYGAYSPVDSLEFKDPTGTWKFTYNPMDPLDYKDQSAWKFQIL
ETV1, sequence (P50549 whole entry): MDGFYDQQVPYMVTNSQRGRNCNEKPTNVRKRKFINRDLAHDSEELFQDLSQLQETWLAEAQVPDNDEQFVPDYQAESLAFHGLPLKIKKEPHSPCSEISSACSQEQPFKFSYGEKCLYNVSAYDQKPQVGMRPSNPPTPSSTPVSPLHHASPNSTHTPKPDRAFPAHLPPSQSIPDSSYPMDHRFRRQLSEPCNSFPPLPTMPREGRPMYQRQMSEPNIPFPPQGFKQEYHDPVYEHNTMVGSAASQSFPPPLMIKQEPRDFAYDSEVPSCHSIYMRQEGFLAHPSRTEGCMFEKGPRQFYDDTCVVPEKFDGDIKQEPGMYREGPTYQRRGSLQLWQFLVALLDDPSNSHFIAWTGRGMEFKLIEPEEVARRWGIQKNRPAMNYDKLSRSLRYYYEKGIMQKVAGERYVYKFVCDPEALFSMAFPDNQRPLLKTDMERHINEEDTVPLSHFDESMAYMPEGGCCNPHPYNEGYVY
ELF4, sequence (Q99607 whole entry): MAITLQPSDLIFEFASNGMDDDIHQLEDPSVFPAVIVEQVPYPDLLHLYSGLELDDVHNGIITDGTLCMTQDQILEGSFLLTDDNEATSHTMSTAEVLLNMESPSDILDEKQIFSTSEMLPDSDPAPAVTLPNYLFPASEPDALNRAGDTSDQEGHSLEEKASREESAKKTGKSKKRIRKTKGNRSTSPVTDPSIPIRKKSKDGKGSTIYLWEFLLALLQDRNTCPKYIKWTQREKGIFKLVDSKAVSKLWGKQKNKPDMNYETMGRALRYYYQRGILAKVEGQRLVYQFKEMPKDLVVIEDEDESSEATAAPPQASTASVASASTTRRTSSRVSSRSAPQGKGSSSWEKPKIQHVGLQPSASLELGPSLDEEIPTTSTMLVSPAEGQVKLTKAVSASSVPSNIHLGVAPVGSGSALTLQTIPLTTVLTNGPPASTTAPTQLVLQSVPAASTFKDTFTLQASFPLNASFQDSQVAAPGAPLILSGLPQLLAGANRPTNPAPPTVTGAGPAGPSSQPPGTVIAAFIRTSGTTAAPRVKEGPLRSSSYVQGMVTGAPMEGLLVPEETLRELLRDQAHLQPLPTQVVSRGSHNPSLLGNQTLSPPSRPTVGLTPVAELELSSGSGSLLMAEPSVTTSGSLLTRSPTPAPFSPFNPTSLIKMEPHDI
ELF1, sequence (P32519 whole entry): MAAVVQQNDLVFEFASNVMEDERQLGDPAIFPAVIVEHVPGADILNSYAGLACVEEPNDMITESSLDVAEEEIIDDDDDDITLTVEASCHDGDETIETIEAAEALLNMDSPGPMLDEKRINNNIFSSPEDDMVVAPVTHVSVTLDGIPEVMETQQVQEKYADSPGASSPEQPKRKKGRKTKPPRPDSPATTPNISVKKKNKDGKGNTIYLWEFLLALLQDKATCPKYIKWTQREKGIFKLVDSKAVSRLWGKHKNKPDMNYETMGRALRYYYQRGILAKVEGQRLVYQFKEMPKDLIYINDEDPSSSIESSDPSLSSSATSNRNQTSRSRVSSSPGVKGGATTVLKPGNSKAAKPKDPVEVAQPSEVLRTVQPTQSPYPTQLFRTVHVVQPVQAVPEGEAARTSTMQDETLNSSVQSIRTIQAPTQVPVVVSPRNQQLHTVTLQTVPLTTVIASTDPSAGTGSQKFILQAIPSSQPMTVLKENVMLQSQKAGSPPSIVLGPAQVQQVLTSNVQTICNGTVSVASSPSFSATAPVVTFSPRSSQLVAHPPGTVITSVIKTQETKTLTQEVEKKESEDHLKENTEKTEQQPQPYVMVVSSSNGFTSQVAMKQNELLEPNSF
ETV5, sequence (P41161 whole entry): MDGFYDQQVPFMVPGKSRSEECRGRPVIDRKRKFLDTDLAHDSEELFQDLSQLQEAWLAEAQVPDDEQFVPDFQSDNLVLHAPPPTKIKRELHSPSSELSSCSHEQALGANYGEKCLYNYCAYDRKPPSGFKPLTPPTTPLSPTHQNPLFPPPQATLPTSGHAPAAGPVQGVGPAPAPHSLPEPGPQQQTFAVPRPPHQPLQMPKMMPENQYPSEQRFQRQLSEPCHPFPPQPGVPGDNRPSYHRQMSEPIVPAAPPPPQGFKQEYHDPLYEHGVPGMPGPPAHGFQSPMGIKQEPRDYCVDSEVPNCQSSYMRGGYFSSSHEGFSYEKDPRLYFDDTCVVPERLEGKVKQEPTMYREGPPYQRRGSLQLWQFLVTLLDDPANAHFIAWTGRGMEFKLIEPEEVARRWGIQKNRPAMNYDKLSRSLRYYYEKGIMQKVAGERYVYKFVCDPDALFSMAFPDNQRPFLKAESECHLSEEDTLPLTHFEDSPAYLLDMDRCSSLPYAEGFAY

As to TCATGA, the binding signal is 1.12 fold enrichment (6-mer frequency, TF over GST control) in the experiment with FLI1; 1 fold enrichment (6-mer frequency, TF over GST control) with ELK1; 1.18 fold enrichment (6-mer frequency, TF over GST control) in the experiment with GABPA; 1.03 fold enrichment (6-mer frequency, TF over GST control) with ELF1; 1.07 fold enrichment (6-mer frequency, TF over GST control) with EHF; 1.05 fold enrichment (6-mer frequency, TF over GST control) in the experiment with ELK3. The binding signal in the experiment with ETV5 is 1.08 fold enrichment (6-mer frequency, TF over GST control); with HSF1 it was 1.06 fold enrichment (6-mer frequency, TF over GST control); with SPIC, 1.07 fold enrichment (6-mer frequency, TF over GST control); with ELF4, 1.06 fold enrichment (6-mer frequency, TF over GST control); in the experiment with ELK4, 1.03 fold enrichment (6-mer frequency, TF over GST control); in the experiment with ELF3 it was 1 fold enrichment (6-mer frequency, TF over GST control). For the same sequence, the binding signal was 1.07 fold enrichment (6-mer frequency, TF over GST control) with CRX and 1.14 fold enrichment (6-mer frequency, TF over GST control) in the experiment with ETV1.
